GPR151 ag: activators of human GPR151; activation, % at 11.2 µM; Q8TDV0; 650,000 compounds, 1% hits; AID 1508602; PathHunter beta-arrestin GPR151 cells, luminescence; in the data active = activation above about 4.9%;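 also: 0% = median of compound wells and 100% = cells with positive control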
MITF inh: blocks human microphthalmia-associated transcription factor | O75030 | AlphaScreen MITF homodimerization, bead proximity signal | inhibition, % at 2.6 µM | 650,000 compounds, 0.91% hits; in the data active = inhibition above about 50%;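 also: 0% = vehicle wells with protein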
TEAD-YAP inh: TEAD-YAP interaction inhibition | HEK-TIYL cells, TEAD-Gal4/YAP UAS-luciferase luminescence | inhibition, % at 9.12 µM | 640,000 compounds, 1.4% hits; in the data active = inhibition above about 32%;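 also: 0% = median of test compound wells and 100% = reference inhibitor wells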
FBW7 activator: activators of human E3 ligase FBW7 | 650,000 compounds, 0.13% hits | normalized activity (activation), % at 26.1 µM | AlphaScreen FBW7–phospho-cyclin E peptide binding, activator screen | Q969H0; in the data active = normalized activity above about 1.9%;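 also: purified mutant Fbw7 with reduced substrate affinity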
Target sequence (Q969H0 whole entry, looked up): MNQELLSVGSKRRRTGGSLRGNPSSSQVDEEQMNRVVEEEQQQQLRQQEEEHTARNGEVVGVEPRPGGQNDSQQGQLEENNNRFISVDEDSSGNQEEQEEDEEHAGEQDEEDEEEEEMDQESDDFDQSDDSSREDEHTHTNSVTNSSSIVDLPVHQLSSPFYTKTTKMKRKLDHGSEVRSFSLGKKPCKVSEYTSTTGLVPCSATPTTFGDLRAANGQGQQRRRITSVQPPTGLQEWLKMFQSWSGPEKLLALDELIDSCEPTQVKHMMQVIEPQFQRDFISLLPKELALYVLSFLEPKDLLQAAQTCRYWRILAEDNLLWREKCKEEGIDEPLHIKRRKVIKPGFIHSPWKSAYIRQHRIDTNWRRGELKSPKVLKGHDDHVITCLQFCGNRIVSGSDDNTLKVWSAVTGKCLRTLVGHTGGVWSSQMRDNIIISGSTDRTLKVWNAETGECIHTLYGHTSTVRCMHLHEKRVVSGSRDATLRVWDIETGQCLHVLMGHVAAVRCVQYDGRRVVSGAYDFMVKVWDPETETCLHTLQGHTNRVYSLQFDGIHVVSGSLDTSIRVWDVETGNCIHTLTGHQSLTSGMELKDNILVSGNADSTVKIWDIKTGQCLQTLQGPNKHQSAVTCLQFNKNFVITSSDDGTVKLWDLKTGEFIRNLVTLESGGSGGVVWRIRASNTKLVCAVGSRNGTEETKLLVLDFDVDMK
Starred values were filed as active, the others as inactive. Hits are enriched below; roughly 3.5% of the tested compounds scored in any of these assays.

SMILES	GPR151 ag	MITF inh	TEAD-YAP inh	FBW7 activator
COc1ccc(CNc2nccn3c(-c4cccc5ccccc45)cnc23)cc1	1	4	-8	2.2*
CCCNC(=O)c1ccc2c(c1)NC(=O)c1ccccc1S2	1	-2	-1	0
CCOC(=O)C1CCCN(Cc2ccc(OC)c(OC)c2OC)C1 (stereo unspecified)	1	33	-2	0
COc1ccc(C2CC(=O)C3=C(C2)NC(C)=C(C(=O)OC(C)C)C3c2cccc([N+](=O)[O-])c2)cc1OC (stereo unspecified)	-1	-10	39*	0
COc1ccc(NC(=O)c2c(NC(=O)c3ccccc3)sc3c2CCC3)cc1	-2	10	7	0
COc1cccc(OC)c1OCCOc1ccccc1C	0	-12	8	0
Cc1ccc(OCCN2CCNCC2)c([N+](=O)[O-])c1	0	50	-20	0
Nc1cc(OC(=O)c2ccco2)nn1S(=O)(=O)c1ccccc1	0	-5	2	0
N=c1sc2c(n1CC(=O)c1ccc(I)cc1)CCCC2	1	0	-42	0
COc1cccc(C(=O)/C=C/Nc2cccc(O)c2)c1	-9	17	97*	1
Cc1ccc(CN(C)CCc2ccccn2)cc1	0	35	-1	0
Nc1nc(N)nc(CCCn2c(-c3nonc3N)nc3ccccc32)n1	0	12	57*	0
CC(Sc1nnc(N)s1)C(=O)c1ccc(Br)cc1 (stereo unspecified)	-1	9	-13	0
CCOC(=O)C1=C(c2ccccc2)N=c2s/c(=C\c3cccc(O)c3)c(=O)n2C1c1cc(C(C)C)c(OC)cc1C (stereo unspecified)	-1	-4	4	1
O=C(O)C1Nc2c(Cl)cc(Cl)cc2C2C=CCC12 (stereo unspecified)	1	59*	8	0
Cc1ccc(CCC(=O)Nc2ccc(Cl)cc2Cl)o1	1	14	-9	0
Fc1ccc(-n2ncc3c(N4CCCCCC4)ncnc32)cc1	2	8	28	1
COc1cc(/C=C2\Oc3c(ccc(O)c3CN3CCCC3)C2=O)cc(OC)c1OC	1	-1	32*	0
Cc1sc(NC(=S)NC(=O)CCc2ccccc2)c(C(N)=O)c1C	0	-4	50*	0
CC(=O)c1c(C)[nH]c2ccccc2c1=O	1	-1	-6	0
O=C1N/C(=C/c2cccc(F)c2)C(=O)N1Cc1ccc(Br)cc1	-1	1	55*	0
COc1ccc(C(=O)NC(=S)N2CCOCC2)cc1Br	-2	8	-1	1
COc1ccc2[nH]c(CN3CCC4(CC3)NC(=O)c3ccccc3O4)c(C)c2c1	-1	2	68*	0
CCc1nc2sc(C(N)=O)c(N)c2c2c1CCCC2	-1	-15	38*	0
Nc1nonc1N=NN(Cc1ccc(Cl)cc1Cl)c1nonc1N	2	73*	10	0
SMILES	GPR151 ag	MITF inh	TEAD-YAP inh	FBW7 activator
Cn1c2ccccc2c(=O)c2ccccc21	0	-6	-38	0
CCCCCCOc1ccc(OC(=O)C2CCC(CCCC)CC2)c(C#N)c1C#N (stereo unspecified)	-1	7	13	0
CCOc1ccc(-n2c(=O)c3c4c(sc3n(CC(N)=O)c2=O)CCC4)cc1	2	-19	-3	0
O=C1N[C@@H](Cc2ccccc2)C(=O)N2CCN(Cc3ccc(Cl)cc3)C[C@H]12	-2	-5	2	2.1*
Cn1cc(CNc2nncc(-c3ccc4ccccc4c3)n2)cn1	-1	9	34*	0
COc1cccc(/C(C)=N/N2CCN(Cc3cccc4ccccc34)CC2)c1	-1	2	8	0
Cc1cc(-c2cccc3cnc(Nc4ccc(-n5cnc(C)n5)cc4)nc23)ccn1	1	6	62*	1
O=C(Nc1cccc(OC(=O)c2cccc(S(=O)(=O)N3CCOCC3)c2)c1)c1ccc(Br)cc1	1	6	35*	0
CC(=O)Nc1sc(Cc2ccc3c(c2)OCO3)c(C)c1C(N)=O	-1	2	-2	0
COc1ccc(/C=C2/C(=O)NC(=O)N(Cc3ccco3)C2=O)cc1OC	1	33	4	-1
Nc1ccc(NC(=O)CN2CCCCC2)cc1	0	2	6	2.0*
O=C(/C=C/c1ccc(S(=O)(=O)N2CCOCC2)cc1)OCc1c(F)cccc1Cl	-2	-16	-2	0
Cc1ccc2ncnc(NCCc3ccccc3)c2c1	1	11	50*	0
Cc1ccc(OCC(=O)Nc2ccc(-c3nc4ccc(C)cc4s3)cc2)cc1	0	6	-17	0
COc1ccc(CCNc2c(C)c(C)nc3ncnn23)cc1	1	-2	60*	0
CC(=O)N(C)C1=C(N2CCCCC2)C(=O)c2ccccc2C1=O	-1	0	91*	0
O=C(O)c1cc(-c2ccc(/C=C3\Sc4ccccc4C3=O)o2)ccc1Cl	0	19	-2	0
O=C(O)C1Nc2c(I)cccc2C2C=CCC12 (stereo unspecified)	0	83*	7	-1
Oc1ccc(Br)cc1CNc1nc2ccccc2[nH]1	0	74*	-10	0
O=C(NC(Cc1ccccc1)C(=O)Nc1nc(-c2ccccc2)cs1)Oc1ccccc1 (stereo unspecified)	1	20	10	0
CCCNc1nc(Nc2ccncc2)nc2c1ncn2-c1ccsc1	0	-4	56*	0
COc1ccc(CCNc2cc(N3CCN(C)CC3)ccc2[N+](=O)[O-])cc1OC	1	-1	48*	0
CCC(CO)Nc1ccc2ncc(-c3cncc(OC)c3)n2n1 (stereo unspecified)	0	6	54*	0
COc1ccc(-c2c(C#N)c(N)nc3sc(C(N)=O)c(N)c23)cc1OC	-1	17	-7	0
O=C(Cc1ccccc1)Nc1cnn(-c2cccc(C(=O)N[C@@H]3CCCNC3)c2)c1	0	-9	-3	0
SMILES	GPR151 ag	MITF inh	TEAD-YAP inh	FBW7 activator
O=C(Nc1ccc(Cl)cn1)c1ccccc1Cl	-4	6	-69	0
c1ccc(-c2ncn(-c3ccc(Nc4cc(-c5cccc(N6CCOCC6)c5)ccn4)cc3)n2)nc1	0	12	78*	0
Cc1cc(NC(=O)CCN2CCN(C/C=C/c3ccccc3)CC2)ccc1Br	1	3	15	0
CCOC(=O)c1[nH]c(C)c(C(=O)Nc2ccccc2OCC)c1C	0	-9	58*	0
CCOC(=O)c1[nH]c(C)c(CNc2cccc(F)c2)c1C	1	-12	3	0
O=C1CCCN1CCCNc1nc(Nc2ccc(-n3ccnc3)cc2)nc2nc[nH]c12	1	11	9	0
COc1ccc(-c2nc(Nc3ccccc3OC)sc2CC(=O)O)cc1	2	8	51*	0
CC(C)C(=O)NC(c1ccco1)c1ccc2cccnc2c1O (stereo unspecified)	-2	44	64*	-2
COC(=O)c1cn[nH]c1NC(=S)Nc1ccc(Br)cc1	0	-4	39*	0

High-throughput results: PubChem BioAssay, The Scripps Research Institute Molecular Screening Center
